Drawing on the supplement of paper PMC10849652, this text covers log2 fold change for 33 targets.

Targets with a hit are over-represented here; the source holds about 8,800 in all. About 0.5% of all pairs of compound and target were hits. Values without a mark were called inactive.

UniProt P31949, sequence (P31949 whole entry, looked up): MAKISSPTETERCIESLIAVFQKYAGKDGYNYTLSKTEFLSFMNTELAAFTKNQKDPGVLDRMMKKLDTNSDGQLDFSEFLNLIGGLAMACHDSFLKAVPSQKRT
UniProt Q9UPW6, sequence (Q9UPW6 whole entry, looked up): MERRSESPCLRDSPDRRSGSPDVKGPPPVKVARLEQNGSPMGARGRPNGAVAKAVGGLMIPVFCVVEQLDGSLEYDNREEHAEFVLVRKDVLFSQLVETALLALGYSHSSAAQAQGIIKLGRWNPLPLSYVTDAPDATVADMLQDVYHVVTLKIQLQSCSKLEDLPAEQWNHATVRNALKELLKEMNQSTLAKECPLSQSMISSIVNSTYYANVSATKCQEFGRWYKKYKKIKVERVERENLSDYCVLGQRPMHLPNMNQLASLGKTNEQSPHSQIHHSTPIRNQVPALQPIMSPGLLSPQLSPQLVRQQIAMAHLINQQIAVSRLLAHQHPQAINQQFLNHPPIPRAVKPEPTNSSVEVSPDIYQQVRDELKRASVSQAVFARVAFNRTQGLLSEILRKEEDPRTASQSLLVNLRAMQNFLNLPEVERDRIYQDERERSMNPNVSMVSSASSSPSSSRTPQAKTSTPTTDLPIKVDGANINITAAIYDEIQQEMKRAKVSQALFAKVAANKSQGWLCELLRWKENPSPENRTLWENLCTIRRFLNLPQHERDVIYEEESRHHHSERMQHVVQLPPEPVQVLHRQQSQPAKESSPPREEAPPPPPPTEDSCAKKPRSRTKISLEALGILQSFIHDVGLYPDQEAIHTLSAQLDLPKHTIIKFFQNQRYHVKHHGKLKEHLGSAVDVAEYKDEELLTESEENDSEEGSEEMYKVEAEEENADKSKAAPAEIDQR
UniProt Q99708, sequence (Q99708 whole entry, looked up): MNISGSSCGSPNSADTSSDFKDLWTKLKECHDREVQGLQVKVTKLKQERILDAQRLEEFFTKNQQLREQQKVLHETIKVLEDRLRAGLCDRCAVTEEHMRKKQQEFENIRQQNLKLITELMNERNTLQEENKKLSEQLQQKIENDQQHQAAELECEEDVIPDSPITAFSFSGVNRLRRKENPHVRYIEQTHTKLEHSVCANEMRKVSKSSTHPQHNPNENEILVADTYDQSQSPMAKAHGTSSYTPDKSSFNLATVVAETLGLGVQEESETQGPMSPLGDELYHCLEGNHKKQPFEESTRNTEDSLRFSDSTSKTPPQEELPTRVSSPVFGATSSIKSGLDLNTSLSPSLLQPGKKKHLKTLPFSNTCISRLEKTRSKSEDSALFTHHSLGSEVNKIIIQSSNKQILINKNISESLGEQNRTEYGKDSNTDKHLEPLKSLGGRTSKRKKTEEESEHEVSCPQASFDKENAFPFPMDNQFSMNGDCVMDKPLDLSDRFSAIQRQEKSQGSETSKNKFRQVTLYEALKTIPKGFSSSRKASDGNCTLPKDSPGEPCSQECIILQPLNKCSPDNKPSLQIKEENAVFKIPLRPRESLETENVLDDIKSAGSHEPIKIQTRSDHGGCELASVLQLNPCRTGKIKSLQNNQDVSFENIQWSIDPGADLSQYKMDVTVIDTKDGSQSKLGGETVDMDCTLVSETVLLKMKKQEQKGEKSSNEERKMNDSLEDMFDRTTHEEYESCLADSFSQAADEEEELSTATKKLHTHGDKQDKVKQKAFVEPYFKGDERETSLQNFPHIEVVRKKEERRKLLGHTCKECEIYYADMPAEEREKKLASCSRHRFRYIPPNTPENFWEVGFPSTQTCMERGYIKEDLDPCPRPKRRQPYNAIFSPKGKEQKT
UniProt P51812, sequence (P51812 whole entry, looked up): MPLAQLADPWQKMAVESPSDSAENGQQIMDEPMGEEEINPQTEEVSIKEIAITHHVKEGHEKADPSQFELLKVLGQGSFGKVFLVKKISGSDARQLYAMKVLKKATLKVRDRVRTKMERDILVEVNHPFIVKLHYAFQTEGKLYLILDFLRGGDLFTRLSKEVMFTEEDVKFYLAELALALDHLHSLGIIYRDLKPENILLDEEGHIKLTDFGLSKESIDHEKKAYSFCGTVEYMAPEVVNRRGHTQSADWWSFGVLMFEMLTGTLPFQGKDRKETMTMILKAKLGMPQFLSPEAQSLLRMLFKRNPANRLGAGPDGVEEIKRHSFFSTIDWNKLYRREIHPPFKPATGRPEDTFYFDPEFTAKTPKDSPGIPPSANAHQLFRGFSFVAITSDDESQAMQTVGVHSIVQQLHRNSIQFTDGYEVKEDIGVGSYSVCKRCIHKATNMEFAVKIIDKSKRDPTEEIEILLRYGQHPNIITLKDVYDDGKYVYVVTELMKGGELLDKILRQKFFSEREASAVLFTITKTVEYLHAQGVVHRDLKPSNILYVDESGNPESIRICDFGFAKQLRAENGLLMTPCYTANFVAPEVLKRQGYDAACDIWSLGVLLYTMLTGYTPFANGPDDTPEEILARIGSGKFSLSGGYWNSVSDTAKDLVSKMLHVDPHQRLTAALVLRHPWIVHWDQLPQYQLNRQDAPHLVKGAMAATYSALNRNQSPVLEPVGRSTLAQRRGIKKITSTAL
UniProt P04844, sequence (P04844 whole entry, looked up): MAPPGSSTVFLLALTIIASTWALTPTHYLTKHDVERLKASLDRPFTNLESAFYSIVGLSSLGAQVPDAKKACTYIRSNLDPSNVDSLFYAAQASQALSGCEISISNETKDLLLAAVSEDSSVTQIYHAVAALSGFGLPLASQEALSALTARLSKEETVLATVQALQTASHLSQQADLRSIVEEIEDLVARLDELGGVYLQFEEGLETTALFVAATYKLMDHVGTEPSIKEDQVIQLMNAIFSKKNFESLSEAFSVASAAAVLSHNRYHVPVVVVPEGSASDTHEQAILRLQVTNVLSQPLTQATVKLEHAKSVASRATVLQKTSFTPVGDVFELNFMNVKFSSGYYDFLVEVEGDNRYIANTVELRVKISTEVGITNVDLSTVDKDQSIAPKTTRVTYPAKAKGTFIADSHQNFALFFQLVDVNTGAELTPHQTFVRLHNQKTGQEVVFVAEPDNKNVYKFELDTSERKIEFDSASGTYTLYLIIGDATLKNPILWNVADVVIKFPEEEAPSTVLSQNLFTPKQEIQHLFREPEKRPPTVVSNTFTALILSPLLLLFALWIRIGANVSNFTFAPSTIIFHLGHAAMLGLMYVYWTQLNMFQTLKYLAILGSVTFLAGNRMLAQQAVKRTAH
UniProt P31040, sequence (P31040 whole entry, looked up): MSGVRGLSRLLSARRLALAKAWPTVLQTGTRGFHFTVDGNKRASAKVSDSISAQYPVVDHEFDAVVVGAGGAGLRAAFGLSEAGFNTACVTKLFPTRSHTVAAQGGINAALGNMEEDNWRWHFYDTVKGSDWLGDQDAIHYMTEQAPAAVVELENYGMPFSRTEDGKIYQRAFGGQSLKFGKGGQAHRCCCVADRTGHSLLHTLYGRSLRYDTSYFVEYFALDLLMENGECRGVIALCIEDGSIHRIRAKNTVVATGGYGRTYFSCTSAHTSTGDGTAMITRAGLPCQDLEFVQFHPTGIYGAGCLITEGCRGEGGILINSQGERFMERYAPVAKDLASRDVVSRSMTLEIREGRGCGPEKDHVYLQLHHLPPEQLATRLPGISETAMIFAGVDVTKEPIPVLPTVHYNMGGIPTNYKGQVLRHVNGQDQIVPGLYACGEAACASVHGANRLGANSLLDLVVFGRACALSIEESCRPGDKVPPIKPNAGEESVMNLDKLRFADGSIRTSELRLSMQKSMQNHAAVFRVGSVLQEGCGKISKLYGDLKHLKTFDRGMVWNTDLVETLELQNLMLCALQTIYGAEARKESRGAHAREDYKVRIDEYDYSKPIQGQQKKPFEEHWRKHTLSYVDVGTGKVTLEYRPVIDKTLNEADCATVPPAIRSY
UniProt Q5TBB1, sequence (Q5TBB1 whole entry, looked up): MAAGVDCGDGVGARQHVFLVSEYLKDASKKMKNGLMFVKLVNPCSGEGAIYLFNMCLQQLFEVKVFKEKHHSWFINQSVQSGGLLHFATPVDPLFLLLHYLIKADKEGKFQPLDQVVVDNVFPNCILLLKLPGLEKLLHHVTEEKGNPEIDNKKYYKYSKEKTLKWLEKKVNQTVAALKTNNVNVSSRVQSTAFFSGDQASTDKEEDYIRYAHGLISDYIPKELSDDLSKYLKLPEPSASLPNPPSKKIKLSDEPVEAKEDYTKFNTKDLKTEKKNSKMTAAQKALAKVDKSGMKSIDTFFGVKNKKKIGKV
UniProt P38159, sequence (P38159 whole entry, looked up): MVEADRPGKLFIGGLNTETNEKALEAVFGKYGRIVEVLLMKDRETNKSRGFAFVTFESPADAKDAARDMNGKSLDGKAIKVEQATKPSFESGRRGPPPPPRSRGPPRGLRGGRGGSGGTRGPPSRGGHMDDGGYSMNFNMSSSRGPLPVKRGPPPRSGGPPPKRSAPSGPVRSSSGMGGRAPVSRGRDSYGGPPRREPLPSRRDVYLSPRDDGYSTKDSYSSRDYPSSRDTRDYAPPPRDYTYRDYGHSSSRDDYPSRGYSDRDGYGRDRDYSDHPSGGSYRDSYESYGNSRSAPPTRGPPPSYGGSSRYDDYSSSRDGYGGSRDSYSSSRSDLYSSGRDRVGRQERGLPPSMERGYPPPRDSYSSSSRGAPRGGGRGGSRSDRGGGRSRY
UniProt O15541, sequence (O15541 whole entry, looked up): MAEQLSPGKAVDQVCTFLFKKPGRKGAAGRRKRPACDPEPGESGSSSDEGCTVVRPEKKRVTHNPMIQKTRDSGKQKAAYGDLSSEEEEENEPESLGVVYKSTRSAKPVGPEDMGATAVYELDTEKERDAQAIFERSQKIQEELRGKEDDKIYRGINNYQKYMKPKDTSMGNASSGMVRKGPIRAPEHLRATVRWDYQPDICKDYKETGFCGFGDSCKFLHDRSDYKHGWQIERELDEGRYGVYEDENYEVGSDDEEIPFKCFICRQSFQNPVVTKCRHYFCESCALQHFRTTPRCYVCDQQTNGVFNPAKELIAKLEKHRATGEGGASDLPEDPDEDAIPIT

Compound in this assay: NCC(=O)Nc1ccc(-n2nc(C(F)(F)F)cc2-c2ccc3c(ccc4ccccc43)c2)cc1
The experiment in a line: log2 fold change, soluble protein after heating vs DMSO (PISA); higher = thermal stabilisation; K562 lysate, 10 uM; active = over 0.2 and 3.5 SD of the protein, either way, in both replicates (recomputed). A digest of the protocol:
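Pellets of K562 cells were dounce-homogenised in PBS pH 7.4 with 1 mM MgCl2, and the crude extract was held at 1 mg/mL protein for a 30 min treatment with 10 μM compound. Aliquots were heated for 3 min over 48°C-58°C and pooled before NP-40 was added to 0.5% at 4°C. The supernatant from 21,000xg for 90 min was quantified by TMTpro 16plex LC-MS/MS with channel sums equalised. Values are reported from duplicates as log-two fold change in thermal stability relative to solvent controls.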
For RTN4IP1 (UniProt Q8WWV3), the log2 fold change was -0.1.
Turning to SATB2 (UniProt Q9UPW6), the log2 fold change was 0.
Consider RRAGA (UniProt Q7L523), for which the log2 fold change was -0.007.
Turning to RFC2 (UniProt P35250), the log2 fold change was -0.027.
In the case of SASS6 (UniProt Q6UVJ0), the log2 fold change was 0.015.
As to SEC16A isoform 5 (UniProt O15027), the log2 fold change is 0.053.
As to SEH1L isoform 1 (UniProt Q96EE3), the log2 fold change was 0.056.
Then RECQL5 (UniProt O94762), with -0.063; and SAR1A (UniProt Q9NR31), with 0.004.
With RAP1GAP isoform 4 (UniProt P47736), the log2 fold change is -0.058.
Take RNASEL (UniProt Q05823): the log2 fold change is -0.005.
As for RIOK3 (UniProt O14730), the log2 fold change was -0.024.
Take RRM1 (UniProt P23921): the log2 fold change was 0.011.
Then RBBP8 isoform 2 (UniProt Q99708), with -0.035.
Turning to REEP5 (UniProt Q00765), the log2 fold change is -0.034.
RAB21 (UniProt Q9UL25): the log2 fold change was 0.017.
Take RDH14 (UniProt Q9HBH5): the log2 fold change was -0.072.
In the case of SDHA (UniProt P31040), the log2 fold change is 0.007.
The result for RABL3 (UniProt Q5HYI8) reads 0.031.
Take RBMX (UniProt P38159): the log2 fold change was -0.043.
The result for RNASEH2B (UniProt Q5TBB1) reads -0.016; that for RAC2 (UniProt P15153), -0.073; that for RPS6KA3 (UniProt P51812), -0.017.
On to RNF113A (UniProt O15541), for which the log2 fold change was 0.009.
On to RCOR1 (UniProt Q9UKL0), for which the log2 fold change is 0.034.
Consider RBM4 (UniProt Q9BWF3), for which the log2 fold change is -0.04.
For SBF1 isoform 4 (UniProt O95248), the log2 fold change was 0.013.
For RBSN (UniProt Q9H1K0), the log2 fold change is 0.039.
RAPGEF2, A0A2R8YGD3: the log2 fold change is -0.041.
For RBBP7 (UniProt Q16576), the log2 fold change was -0.005.
The result for S100A11 (UniProt P31949) reads -0.085.
For RPN2 (UniProt P04844), the log2 fold change is -0.007.
The result for RXRB isoform 3 (UniProt P28702) reads 0.067.
